Reference: PubChem BioAssay (NCATS)
Results filed as inconclusive are left out. Active and inactive are the calls of the source. The call rests on the fitted dose curve; in most records, active means well fitted curve in the direction sought with a large enough effect; inconclusive means small, poorly fitted or top-dose-only effect, or another doubt; inactive means no such curve, though single readings can be large; an effect the other way counts as inactive or inconclusive.

Assays:
[1] = Quantitative High-Throughput drug screen in 47 multiple myeloma cell lines against the NCATS MIPE library collection: NCIH929_DSMZ cell viability assay (AID 1918978); further: nearly all actives have a fitted effect of over 35% in size
Outline: (§1)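 Myeloma cells (500/well) treated with MIPE 4.0 compounds for 48 h at 37 °C, 5% CO2. Viability read as ATP via CellTiter-Glo luminescence after 5 min at RT; DMSO-only wells = 100%, media-only = 0% viability.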

[2] = Quantitative High-Throughput drug screen in 47 multiple myeloma cell lines against the NCATS MIPE library collection: MM1S_ATCC cell viability assay (AID 1918980); further: nearly all actives have a fitted effect of over 45% in size
Outline: as §1

[3] = Quantitative High-Throughput drug screen in 47 multiple myeloma cell lines against the NCATS MIPE library collection: L363_DSMZ cell viability assay (AID 1918984); further: nearly all actives have a fitted effect of over 40% in size
Outline: as §1

[4] = Quantitative High-Throughput drug screen in 47 multiple myeloma cell lines against the NCATS MIPE library collection: KMS34_JCRB cell viability assay (AID 1918985); further: nearly all actives have a fitted effect of over 40% in size
Outline: as §1

[5] = Quantitative High-Throughput drug screen in 47 multiple myeloma cell lines against the NCATS MIPE library collection: OCIMY1_PLB cell viability assay (AID 1918979); further: nearly all actives have a fitted effect of over 35% in size; on viability: series mostly up to about 46 µM
Outline: as §1

[6] = Quantitative High-Throughput drug screen in 47 multiple myeloma cell lines against the NCATS MIPE library collection: LP1_DSMZ cell viability assay (AID 1918982); further: nearly all actives have a fitted effect of over 35% in size
Outline: as §1

[7] = Quantitative High-Throughput drug screen in 47 multiple myeloma cell lines against the NCATS MIPE library collection: KMS28PE_JCRB cell viability assay (AID 1918983); further: nearly all actives have a fitted effect of over 35% in size
Outline: as §1

[8] = Quantitative High-Throughput drug screen in 47 multiple myeloma cell lines against the NCATS MIPE library collection: OCIMY7_PLB cell viability assay (AID 1918987); further: nearly all actives have a fitted effect of over 65% in size
Outline: as §1

[9] = Quantitative High-Throughput drug screen in 47 multiple myeloma cell lines against the NCATS MIPE library collection: OCIMY5_PLB cell viability assay (AID 1918988); further: nearly all actives have a fitted effect of over 65% in size
Outline: as §1

[10] = Quantitative High-Throughput drug screen in 47 multiple myeloma cell lines against the NCATS MIPE library collection: MM1R_ATCC cell viability assay (AID 1918981); further: nearly all actives have a fitted effect of over 35% in size
Outline: as §1

Measured: Potency
Potency means the concentration at half of the fitted maximal effect.

O=C(NOCC1CC1)c1ccc(F)c(F)c1Nc1ccc(I)cc1Cl
active: [1] 20.9 µM | [2] 23.5 µM | [3] 18.7 µM | [4] 23.5 µM

Cc1ccc(C)c(OCCCC(C)(C)C(=O)O)c1
active: [1] 23.5 µM | [8] 18.7 µM
inactive: [5] | [6] | [7] | [4]

CC1(C)NC(=O)N(c2ccc([N+](=O)[O-])c(C(F)(F)F)c2)C1=O
active: [6] 18.7 µM | [7] 16.6 µM | [9] 8.33 µM
inactive: [1] | [5]

CCCOc1ccc2nc(NC(=O)OC)[nH]c2c1
active: [1] 1.48 µM | [10] 0.0083 µM | [7] 0.0066 µM | [4] 0.0059 µM | [9] 0.0026 µM

O=C(NCC1CCCCN1)c1cc(OCC(F)(F)F)ccc1OCC(F)(F)F (centres undefined)
active: [1] 9.35 µM | [2] 8.33 µM | [3] 0.743 µM | [8] 7.43 µM

COc1ccc2cc([C@H](C)C(=O)O)ccc2c1
inactive: [1] | [2] | [10] | [6] | [4]
active: [8] 33.2 µM | [9] 20.9 µM

O=C(NC(Cc1cc(=O)[nH]c2ccccc12)C(=O)O)c1ccc(Cl)cc1 (centres undefined)
inactive: [1] | [5] | [10] | [6]
active: [9] 14.8 µM

O=c1cc(N2CCOCC2)oc2c(-c3ccccc3)cccc12
active: [5] 11.8 µM | [2] 14.8 µM | [10] 7.43 µM | [6] 11.8 µM | [7] 10.5 µM | [4] 11.8 µM | [9] 13.2 µM
inactive: [3]

OC(CN1CCN(c2cccc(Cl)c2)CC1)C(c1ccccc1)c1ccccc1 (centres undefined)
active: [2] 5.26 µM
inactive: [1] | [3]

c1ccc2[nH]c(-c3cscn3)nc2c1
not listed: [2] | [3] | [5]
inactive: all other assays above

O=c1c(O)c(-c2ccc(O)cc2O)oc2cc(O)cc(O)c12
active: [2] 0.833 µM
inactive: [5]

CCC1=C(C)CN(C(=O)NCCc2ccc(S(=O)(=O)NC(=O)NC3CCC(C)CC3)cc2)C1=O (centres undefined)
not listed: [1] | [8]
inactive: all other assays above

Nc1nc(N)c(N=O)c(OCC2CCCCC2)n1
active: [1] 5.26 µM | [2] 13.2 µM | [10] 14.8 µM | [7] 14.8 µM | [3] 2.64 µM | [4] 11.8 µM | [8] 1.48 µM | [9] 13.2 µM

CNC[C@@H](O)[C@@H](O)[C@H](O)[C@H](O)CO
inactive: [1] | [5] | [6] | [7] | [4]

C[C@H](Cc1ccc(O)c(O)c1)[C@@H](C)Cc1ccc(O)c(O)c1
inactive: [7]
active: [5] 18.7 µM | [2] 20.9 µM | [10] 20.9 µM | [6] 18.7 µM | [3] 6.62 µM | [4] 16.6 µM | [9] 16.6 µM

Cc1ncc([N+](=O)[O-])n1CC(C)O (centres undefined)
inactive: [10] | [6] | [7]
active: [1] 20.9 µM | [2] 14.8 µM

CCCCc1ccc2nc(NC(=O)OC)[nH]c2c1
active: [1] 0.935 µM | [10] 0.059 µM | [6] 0.0187 µM | [7] 0.0148 µM | [4] 0.0148 µM | [9] 0.0037 µM

CCCCCCCCOc1ccccc1C(=O)Nc1ccc(C(=O)OCC[N+](C)(CC)CC)cc1
active: [1] 20.9 µM | [3] 4.69 µM | [4] 23.5 µM | [9] 20.9 µM

COCCCOc1ccnc(CS(=O)c2nc3ccccc3[nH]2)c1C (centres undefined)
inactive: [1] | [5] | [10] | [7] | [3] | [4]

CC(C)c1ccc2oc3nc(N)c(C(=O)O)cc3c(=O)c2c1
inactive: [1] | [10] | [7]
active: [8] 18.7 µM

Cc1cc2cc3c(C)cc(=O)oc3c(C)c2o1
inactive: [6] | [4]
active: [1] 8.33 µM | [2] 5.9 µM | [10] 20.9 µM | [3] 23.5 µM | [8] 26.4 µM | [9] 8.33 µM

CC1=C(C)C(=O)C(C(CCCCCC(=O)O)c2ccccc2)=C(C)C1=O (centres undefined)
inactive: [1] | [7]

CC(C)[N+]1(C)[C@@H]2CC[C@H]1CC(OC(=O)C(CO)c1ccccc1)C2 (some centres undefined)
active: [3] 14.8 µM
not listed: [1] | [8]
inactive: all other assays above

CCc1nc(N)nc(N)c1-c1ccc(Cl)cc1
inactive: [1] | [7] | [9]
active: [2] 16.6 µM | [6] 8.33 µM

NC(=O)Cc1cccc(C(=O)c2ccccc2)c1N
inactive: [1] | [10] | [6] | [7] | [3]
active: [9] 4.69 µM

CC(C)Oc1ccc2c(=O)c(-c3ccccc3)coc2c1
inactive: [1] | [10] | [4]
active: [2] 13.2 µM | [7] 14.8 µM

CCN(CC)C(=S)SSC(=S)N(CC)CC
inactive: [3]
active: [5] 0.0235 µM | [2] 0.0093 µM | [10] 0.0093 µM | [6] 0.0209 µM | [7] 0.0118 µM | [4] 0.0235 µM | [8] 0.001 µM | [9] 0.0059 µM

O=C1c2c(O)cc(O)cc2OC(c2ccc(O)c(O)c2)C1O (centres undefined)
active: [8] 14.8 µM
inactive: [1] | [5] | [6] | [9]

COC1=C(OC)C(=O)C(CCCCCCCCCCO)=C(C)C1=O
inactive: [5]
active: [1] 23.5 µM | [7] 14.8 µM | [3] 14.8 µM | [8] 16.6 µM | [9] 20.9 µM

CC[C@]1(O)C[C@H]2CN(CCc3c([nH]c4ccccc34)[C@@](C(=O)OC)(c3cc4c(cc3OC)N(C=O)[C@H]3[C@@](O)(C(=O)OC)[C@H](OC(C)=O)[C@]5(CC)C=CCN6CC[C@]43[C@@H]65)C2)C1
active: [1] 0.0235 µM | [5] 0.059 µM | [7] 0.0047 µM | [3] 0.132 µM | [4] 0.0019 µM | [8] 0.0235 µM

Cc1cc(Cl)ccc1OCCCC(=O)NO
active: [1] 2.64 µM | [2] 1.18 µM | [10] 23.5 µM | [6] 26.4 µM | [4] 26.4 µM | [8] 0.59 µM

CCCCC(CC)COC(=O)C(C#N)=C(c1ccccc1)c1ccccc1 (centres undefined)
inactive: [1] | [5] | [10] | [7] | [4] | [8]

CN(C)CCCC1(c2ccc(F)cc2)OCc2cc(C#N)ccc21 (centres undefined)
inactive: [5] | [6] | [3] | [4]
active: [2] 18.7 µM | [8] 11.8 µM | [9] 18.7 µM

CN(c1nccc(=O)[nH]1)C1CCN(c2nc3ccccc3n2Cc2ccc(F)cc2)CC1
inactive: [5] | [6] | [7] | [3] | [4]
active: [2] 11.8 µM

Oc1ccc2ccccc2c1SSc1c(O)ccc2ccccc12
active: [5] 20.9 µM | [2] 14.8 µM | [10] 14.8 µM | [6] 23.5 µM | [3] 13.2 µM | [4] 5.9 µM | [8] 4.69 µM | [9] 14.8 µM

COc1ccc(C2(C#N)CCC(C(=O)O)CC2)cc1OC1CCCC1 (centres undefined)
inactive: [5] | [10] | [6] | [7] | [4]
active: [2] 26.4 µM

CCN(CC)CCOc1ccc(Cc2ccccc2)cc1
active: [2] 23.5 µM | [6] 14.8 µM | [7] 20.9 µM | [9] 11.8 µM
inactive: [5] | [8]

O=C(NCCO[N+](=O)[O-])c1cccnc1
inactive: [5] | [6] | [7] | [4] | [9]
active: [2] 4.69 µM

CC(C)C[C@H](NC(=O)[C@H](Cc1ccccc1)NC(=O)c1cnccn1)B(O)O
active: [5] 0.0053 µM | [2] 0.0066 µM | [10] 0.0047 µM | [6] 0.0118 µM | [7] 0.0093 µM | [4] 0.0083 µM | [8] 0.001 µM | [9] 0.0047 µM

CC(C)c1ccc2c(c1)c(SC(C)(C)C)c(CC(C)(C)C(=O)O)n2Cc1ccc(Cl)cc1
inactive: [5]
active: [2] 7.43 µM | [8] 14.8 µM

CC(C)(S)[C@@H](N)C(=O)O
inactive: [5] | [6] | [7] | [3] | [8]

NCCCCNCCCN
active: [5] 10.5 µM | [2] 3.32 µM | [10] 2.96 µM | [6] 16.6 µM | [4] 9.35 µM | [8] 10.5 µM | [9] 14.8 µM

Cc1c(OCC(F)(F)F)ccnc1CS(=O)c1nc2ccccc2[nH]1 (centres undefined)
inactive: [5] | [6] | [4]
active: [10] 0.833 µM

CCN(CCO)CCCC(C)Nc1ccnc2cc(Cl)ccc12 (centres undefined)
inactive: [5] | [6] | [7] | [3] | [4] | [9]

O=c1c(O)c(-c2cc(O)c(O)c(O)c2)oc2cc(O)cc(O)c12
active: [10] 20.9 µM | [7] 23.5 µM | [9] 23.5 µM
inactive: [5]

O=C(CS(=O)Cc1ccco1)NCC=CCOc1cc(CN2CCCCC2)ccn1 (centres undefined)
inactive: [5] | [10] | [6] | [7] | [3] | [4]

c1cnc2cc3c(cc2n1)C1CNCC3C1
inactive: [5] | [10] | [6] | [7] | [4] | [9]

CN(C)c1ccc(O)c2c1C[C@H]1C[C@H]3[C@H](N(C)C)C(=O)C(C(N)=O)=C(O)[C@@]3(O)C(=O)C1=C2O
active: [5] 18.7 µM | [2] 3.72 µM | [10] 16.6 µM | [7] 20.9 µM | [4] 16.6 µM | [8] 10.5 µM | [9] 9.35 µM

C[C@@H](c1ncncc1F)[C@](O)(Cn1cncn1)c1ccc(F)cc1F
not listed: [1] | [3] | [8]
inactive: all other assays above

Cc1cccc(-c2[nH]ncc2-c2ccc3ncccc3n2)n1
active: [2] 14.8 µM
inactive: [5] | [7] | [3] | [4]

CCOC(=O)C1=C[C@@H](OC(CC)CC)[C@H](NC(C)=O)[C@@H](N)C1
inactive: [5] | [10] | [6] | [7] | [4]

CCC(C)(Oc1ccc(C2(c3ccc(OC(C)(CC)C(=O)O)cc3)CCCCC2)cc1)C(=O)O (centres undefined)
inactive: [5] | [10] | [6] | [3] | [9]

Clc1ccc2c(N3CCN(CCCN4CCN(c5ccnc6cc(Cl)ccc56)CC4)CC3)ccnc2c1
inactive: [5] | [10] | [6] | [7] | [3] | [4]

Cc1cc2c(s1)Nc1ccccc1N=C2N1CCN(C)CC1
inactive: [5] | [10] | [6] | [7] | [4]

Cn1c(NCCN(CCO)CCCc2ccc([N+](=O)[O-])cc2)cc(=O)n(C)c1=O
active: [2] 23.5 µM
inactive: [5] | [4] | [8]
